A selection: hits, their analogues and other compounds. The true share with any hit is near 4.7%.
TRHR enhancer = allosterically enhances the human TRH receptor; P34981; TRHR cells, fluo-8 calcium fluorescence, EC20 TRH enhancement; enhancement, % at 2 µM; hit rate 0.66% among 360,000; in the data active means enhancement above about 30%
Target sequence (P34981 whole entry, looked up): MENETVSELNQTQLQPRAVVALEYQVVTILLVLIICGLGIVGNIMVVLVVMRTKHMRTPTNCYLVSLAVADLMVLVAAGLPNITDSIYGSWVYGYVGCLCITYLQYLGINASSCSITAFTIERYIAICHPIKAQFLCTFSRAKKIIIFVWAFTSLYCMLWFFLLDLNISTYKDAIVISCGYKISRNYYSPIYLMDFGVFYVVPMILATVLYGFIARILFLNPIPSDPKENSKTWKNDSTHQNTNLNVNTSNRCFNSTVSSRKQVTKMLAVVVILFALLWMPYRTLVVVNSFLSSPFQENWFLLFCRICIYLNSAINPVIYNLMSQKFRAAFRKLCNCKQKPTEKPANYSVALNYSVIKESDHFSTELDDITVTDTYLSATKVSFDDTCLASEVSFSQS
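Enhancer read-out: after compound pinning and an initial kinetic agonist-mode read, an EC20 of TRH (10 nM final) was injected and fluo-8 calcium signal (Ex 480/Em 530) followed at 1 s/cycle for 100 cycles in TRHR-expressing cells.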
D1 antag = antagonists of human D1 dopamine receptor | hit rate 3.2% among 360,000 | HEK293 TREx D1 cells, calcium flux, dopamine EC80; hits give low values | activity change, negative = inhibition, % at 10 µM | AID 504652; in the data active means activity change below about -30%
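Tetracycline-induced HEK293 Trex D1 cells, force-coupled to calcium, dye-loaded; compounds added and read 180 s, then EC80 dopamine added and calcium flux tracked kinetically another 180 s.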
D1 PAM = human D1 dopamine receptor positive modulation; HEK293 TREx D1 cells, calcium flux, dopamine EC20 potentiation; hit rate 0.036% among 360,000; P21728; potentiation, % at 10 µM; in the data active means potentiation above about 30%
TRHR agonist = TRH receptor (human) agonism | P34981 | TRHR cells, calcium flux fluo-8, FDSS agonist mode | activation, % at 2 µM | hit rate 0.18% among 360,000
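Steps: seed TRHR cells overnight; add fluo-8 no-wash Ca dye, RT 30 min–1.5 h; record 10 s baseline; pin-transfer compounds; monitor fluorescence 1 cycle/s for the agonist window. Calcium increases flag candidate agonists.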
D1 ag = human D1 receptor agonism; P21728; HEK293 T-REx D1 cells, calcium flux, agonist mode; activation, % at 2 µM; hit rate 1% among 360,000; AID 504660
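Agonism was scored from calcium flux recorded over 180 s (1 read/s) after pintool compound addition, following a 10-cycle baseline. Cells were inducible force-coupled HEK293 TREx D1, plated overnight at 30 C and loaded with no-wash calcium dye.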
Large screens that a line does not name were inactive; ! = a repeat was not active. Unless noted, no stated cut-off is given here; in the data, active means activation above about 30%; inactive means the rest.

CC1CCCCC1NS(=O)(=O)c1ccc(S(=O)(=O)N2CCN(CCC#N)CC2)cc1 (stereo not given)	D1 antag -35
Cc1ccc(C2=NN(C(=O)CN3C(=O)c4ccccc4S3(=O)=O)C(c3ccco3)C2)cc1 (stereo not given)	D1 antag -76
Cc1nn(-c2ccccc2)c(OC(=O)c2ccccc2Br)c1S(=O)(=O)c1ccccc1	none
COc1cc(Nc2ncc3c(n2)CCN(Cc2ccc(OC(C)C)c(OC)c2)C3)cc(OC)c1	none
COc1cc2c(cc1OC)C(COc1ccc(C(C)C)cc1)N(C(=O)c1ccc(S(=O)(=O)N3CCCC3)cc1)CC2 (stereo not given)	none
COc1ccc(CN(Cc2ccco2)c2cnc(S(C)(=O)=O)nc2C(=O)Nc2ccc(C)c(C)c2)cc1	none
CCc1ccc(N2CC(C(=O)Nc3ccc(S(=O)(=O)N4CCOCC4)cc3)CC2=O)cc1 (stereo not given)	none
Cc1[nH]n(-c2cccc3ccccc23)c(=O)c1/C=N/NC(=O)c1cccc([N+](=O)[O-])c1	none
O=C(N/N=C/c1cccnc1)c1ccc(NC(=O)c2ccccc2Cl)cc1	TRHR enhancer 31
COc1ccc2sc(N(Cc3cccnc3)C(=O)c3ccc4c(c3)OCCO4)nc2c1	none
CCOC(=O)Cc1csc(NC(=O)Nc2ccc(OC(F)(F)F)cc2)n1	D1 antag -36.0
CCN(CC)CCCn1c(C)cc2c(c1=O)C(c1ccccc1)C(C#N)=C(N)O2 (stereo not given)	none
Cc1cc(C)cc(-n2c(SCC(=O)NCc3ccco3)nc3ccccc3c2=O)c1	none (no result: D1 antag)
CCCCNC(=S)Nc1ccc(F)cc1	none
Cc1cccc(C)c1NC(=S)NCCc1ccc(O)c(O)c1	D1 antag -48
CC(=O)c1ccc(N2CCN(C(=O)Nc3ccc(C(C)C)cc3)CC2)cc1	D1 antag -47
O=C(Nc1ccc(Cc2ccncc2)cc1)c1cccc([N+](=O)[O-])c1	none
C=CCc1ccccc1Oc1cc(F)nc(N)n1	none
COc1ccccc1CNC(=O)CC(C)c1ccccc1 (stereo not given)	none
O=C(CSc1nnc(-c2ccc(O)cc2)o1)c1ccc(Br)cc1	D1 ag 39
CSCCC(NC(=O)c1ccco1)C(=O)Nc1ccc(C)cn1 (stereo not given)	D1 antag -35
Cc1cc(C)nc(-n2cc(C(=O)c3cc(F)ccc3O)cn2)n1	none
CCOC(=O)N1CCN(C(=O)CCc2ccc(S(=O)(=O)NC(C)(C)C)cc2)CC1	none
CCN(CC)S(=O)(=O)c1cccc(-c2nnc(SCCOc3ccccc3C)o2)c1	D1 ag 33
Cc1ccc(NC(=O)c2ccc3c(c2)NC(=O)c2ccccc2S3)c(Cl)c1	none
Cc1ccc2[nH]c(O)c(N=NC(N)=S)c2c1	none
O=C(CCN1C(=O)S/C(=C\C=C\c2ccccc2)C1=O)Nc1ccc(O)cc1	D1 antag -38
COc1ccc(NC(=O)NCCCN2CCN(c3ccccc3F)CC2)cc1	D1 antag -86
COc1cc(C)ccc1OCCOCCOc1ccc([N+](=O)[O-])cc1	D1 ag 31
CC1CCN(C(=O)c2ccc(S(=O)(=O)N3CCOCC3)cc2)CC1	none
O=C1Cc2cc(S(=O)(=O)N3CCN(c4ccccc4)CC3)ccc2N1	none
CC1C(=O)N2CCCc3cc(S(=O)(=O)N4CCN(c5ccc(F)cc5)CC4)cc1c32 (stereo not given)	D1 antag -46
CCCC(=O)Nc1ccc(Cl)c(NC(=S)NC(=O)C(C)C)c1	D1 antag -37
O=C(COc1ccccc1Cl)Nc1ccc(N2CCCC2)cc1	none
O=C(Nc1ccccc1)N1CCCN(c2ccc(C(F)(F)F)cc2[N+](=O)[O-])CC1	none
CCOC(=O)C1(CCc2ccccc2)CCN(Cc2ccc(C(=O)OC)cc2)CC1	none
C=CCn1c(SCCCC)nc(O)cc1=O	D1 ag 79
Cc1cc(=O)n(C(C)C(=O)N2CCCc3ccccc32)c2c1c(C)nn2-c1ccccc1 (stereo not given)	none
FC(F)(F)c1cccc(NC(=S)N2CCN(c3ccccn3)CC2)c1	D1 antag -30
CC(C)c1ccc(C2(C)NC(=O)N(CC(=O)N3CCN(C(=O)c4cccs4)CC3)C2=O)cc1 (stereo not given)	none
Oc1cccc(NC(=S)N=Nc2c(O)[nH]c3ccccc23)c1	D1 antag -31
CN(Cc1ccccc1)C(=O)COC(=O)c1ccccc1NS(=O)(=O)c1cccc(N)c1	D1 antag -31.7
Cn1cc(-c2cc3n(n2)CCC(=O)N3CCCC(=O)NCc2ccccc2Cl)c2ccccc21	D1 antag -48
COc1cccc(CNC(=O)c2cc(S(=O)(=O)N3CCCCCC3)cn2C)c1	none
COc1ccccc1OCC(O)Cn1c(=N)n(Cc2ccccc2)c2ccccc21 (stereo not given)	D1 antag -61.5, D1 ag 47.3
O=S1(=O)c2ccccc2C(CCO)N1Cc1ccccc1 (stereo not given)	none
N#CCC(=O)Nc1ccc(C(=O)OCC(=O)N=c2sccn2Cc2ccccc2Cl)cc1	D1 antag -46
CCCCN(C(=O)Cc1ccc2c(c1)OCCO2)c1c(N)n(CC(C)C)c(=O)[nH]c1=O	none
CC(Oc1ccc(C(C)(C)C)cc1)c1ccnc2nc(/N=C/N(C)C)nn12 (stereo not given)	D1 ag 46
CN1CCC(N(C)C(=S)Nc2ccc(SC(F)F)cc2)CC1	D1 antag -34
Cc1cc(C(=O)OCC(=O)NCCC(C)C)c2ccccc2n1	D1 antag -47
CCOc1cc(C2c3c(n[nH]c3C)C(=O)N2c2ccc(C)cc2)ccc1O (stereo not given)	D1 antag -78
COc1cc(OC)cc(C(=O)N[C@H](C(=O)OCC(=O)c2ccc(F)cc2)C(C)C)c1	none
Cc1ccc2[nH]c(O)c(N=NC(=O)CCc3ccccc3)c2c1Br	TRHR enhancer 32
Cc1ccc(C(=O)NCC(=O)N2CCC(Cc3ccccc3)CC2)cc1	D1 antag -36
CCOC(=O)N1CCN(C(=O)CSc2ccc(C(F)(F)F)cc2[N+](=O)[O-])CC1	none
Oc1ccc(Nc2nc(-c3ccc(O)cc3)cs2)cc1	D1 antag -32, D1 ag 41
Cc1ccccc1C(=O)Nc1sc2c(c1C(=O)N1CCCCC1)CCC(C)C2 (stereo not given)	none
O=[N+]([O-])c1ccc2nc(-c3ccccc3[N+](=O)[O-])[nH]c2c1	D1 antag -39
O=C(NC1CCCCC1)C(c1ccc(O)cc1)N(C(=O)c1cnccn1)c1cccc(F)c1 (stereo not given)	none
COc1ccc(NC(=O)c2oc3ccc(S(=O)(=O)N(C)C4CCCCC4)cc3c2C)cc1Cl	D1 antag -30
C=CCn1c(O)c(N=Nc2ccccc2)c2ccccc21	none
CCOC(=O)C1=C(CNCCOc2ccc(OC)cc2)NC(=O)NC1c1ccc2c(c1)OCO2 (stereo not given)	D1 antag -33
CC1CCc2c(sc3nnn(Cc4ccc(F)cc4)c(=O)c23)C1 (stereo not given)	D1 antag -45
Clc1cc2c(c(CSc3nc4ccccc4n4cccc34)c1)OCOC2	D1 antag -47
COc1cc(C2CC(=O)Oc3c(C(CCN4CCN(c5ccccc5)CC4)c4ccc(N(C)C)cc4)c(OC)cc(OC)c32)cc(OC)c1OC (stereo not given)	D1 antag -37.6
Cc1ccc(OCC(=O)Nc2cccc(C(=O)OCc3cc(=O)n4cc(C)sc4n3)c2)cc1	none
O=C1CCCc2ccccc2N1Cc1c(Cl)cccc1Cl	none

Source: PubChem BioAssay
